Experimental data published in ChEMBL document CHEMBL3988442, “University of Dundee, Small-Polar-MMV Screening Library” (2021).
Hit rate of the full screen: of about 48,000 compounds, about 13,000 (27%) showed an effect of 50% or more. Some of the results follow.

tested on: Wolbachia pipientis; assay: Anti-Wolbachia Cell-Based Screen; format: functional; parameters: scale not given: in the data most compounds retested in dose-response had high values; settings: 5 µM

Going from `CNC(=O)C(C)(C)NC(=O)c1cc(OCC2CCC2)cc(C(=O)OC)c1` to `COc1cccc(CN2CCC3(CC2)CCN(C(=O)[C@@H]2CCCO2)C3)c1.O=C(O)C(F)(F)F`, the “Percent Effect” value rises from -3.572% to 105.3%.

Compared with `Fc1cccc(-c2nnn3c2COC(CNCc2cccs2)C3)c1.O=C(O)C(F)(F)F` (stereo not drawn), `Cc1cc(N(Cc2cccs2)C2CC2)n2nc(C(F)(F)F)nc2n1` is higher in “Percent Effect” value: 3.148% for the first, 103% for the second.

First: CCCN1CCC(N2CCN(c3cc(C)nc(COC)n3)CC2)CC1
Second: OCC1CCCN1c1cc(N2CCN(c3ccccn3)CC2)ncn1 (stereo not drawn)
The “Percent Effect” value of the first is lower: -8.34% for the first, 2.004% for the second.

Compared with `CN(C)c1cccc(C2CCCN2CCCN2CCOC2=O)c1` (stereo not drawn), `CC(NCC1CCN(CCO)CC1)c1cccc(Cl)c1` (stereo not drawn) is higher in “Percent Effect” value: -17.44% for the first, -3.921% for the second.

First: CN(CCC(O)c1ccccc1)c1cc(N2CCOCC2)ncn1 (stereo not drawn)
Second: CN(CCc1ccccn1)c1cc(N2CCCCC2)ncn1
The “Percent Effect” value of the first is higher: 3.711% for the first, -10.66% for the second.

Compared with `CN(C)CCN(C)c1cc(N2CCN(c3ccccn3)CC2)ncn1`, `CN(C)c1cc(N2CCN(c3ccccn3)CC2)ncn1` is lower in “Percent Effect” value: 127.7% for the first, 109.8% for the second.

First: Cc1ccccc1N1CCN(c2cc(N(C)C)ncn2)C(C)C1 (stereo not drawn)
Second: Cc1cc(C(=O)N2CC[C@H]3[C@@H]2CCC(=O)N3c2ccccc2)no1
The “Percent Effect” value of the first is higher: 2.423% for the first, -22.73% for the second.

Compared with `CS(=O)(=O)N1C[C@@H]2CC[C@H](C1)N(C(=O)CCc1n[nH]c3c1CCCC3)C2`, `O=C(c1cc(Cl)ccc1OC1CCN(C2CCCC2)CC1)N1CCCO1` is higher in “Percent Effect” value: -4.237% for the first, -1.079% for the second.

Compared with `O=C(C1=CCCCC1)N1CCC2(CC1)COC(COc1ccccn1)C2.O=C(O)C(F)(F)F` (stereo not drawn), `COc1cccc(CN2CCC3(CCN(C(=O)C4CC=CC4)CC3)C2)c1.O=C(O)C(F)(F)F` is higher in “Percent Effect” value: -10.4% for the first, 2.015% for the second.

Compared with `c1ccc2oc(C3CCN(Cc4ncon4)CC3)nc2c1`, `N#Cc1cccc(N2CCC(c3nccn3Cc3cscn3)CC2)n1` is higher in “Percent Effect” value: -12.07% for the first, 19.37% for the second.

Compared with `CCOCC1CN(C(=O)c2cnoc2C)Cc2cn(C)nc21.O=C(O)C(F)(F)F` (stereo not drawn), `CCOCC1CN(C(=O)c2cnoc2C)Cc2cnn(C)c21.O=C(O)C(F)(F)F` (stereo not drawn) is higher in “Percent Effect” value: -24.2% for the first, 112.3% for the second.

First: CCOCC1CN(C(=O)c2ccco2)Cc2cnn(C)c21 (stereo not drawn)
Second: CCOCC1CN(C(=O)c2ccoc2C)Cc2cnn(C)c21 (stereo not drawn)
The “Percent Effect” value of the first is lower: 93.66% for the first, 98.5% for the second.

Going from `CCOCC1CN(C(=O)Cc2ccccn2)Cc2c1cnn2C.O=C(O)C(F)(F)F.O=C(O)C(F)(F)F` (stereo not drawn) to `CCOCC1CN(C(=O)Cc2ccccn2)Cc2cnn(C)c21.O=C(O)C(F)(F)F.O=C(O)C(F)(F)F` (stereo not drawn), the “Percent Effect” value rises from -14.09% to 117.4%.

Compared with `CCOCC1CN(C(=O)CS(C)(=O)=O)Cc2cnn(C)c21.O=C(O)C(F)(F)F` (stereo not drawn), `CCOCC1CN(C(=O)c2cnoc2C)Cc2cn(CC3CC3)nc21` (stereo not drawn) is lower in “Percent Effect” value: 16.84% for the first, -17.44% for the second.

Compared with `CCOCC1CN(C(=O)c2ccco2)Cc2nn(C)cc21` (stereo not drawn), `CC(O)(CNC(=O)NCc1cccc(-n2cncn2)c1)c1ccco1` (stereo not drawn) is higher in “Percent Effect” value: 6.633% for the first, 22.01% for the second.

First: COc1ccccc1NC(=O)NCCCC(=O)Nc1cn[nH]c1
Second: CCOCc1ccccc1NC(=O)NCC(C)(O)c1ccsc1 (stereo not drawn)
The “Percent Effect” value of the first is higher: 3.089% for the first, -1.013% for the second.

Going from `CC(C)Oc1cccc(F)c1C(C(=O)O)N(C)Cc1ccon1` (stereo not drawn) to `CCCN(C)c1ccc(C(=O)NCc2ccnc(C)n2)cc1`, the “Percent Effect” value rises from -4.815% to 14.15%.

Going from `CC(C#N)CN(C)Cc1cc(Cl)cc2cccnc12` (stereo not drawn) to `CCN(CC)CCCC(C)NC(=O)c1cccnc1-n1cccn1` (stereo not drawn), the “Percent Effect” value falls from -4.416% to -4.775%.

Going from `FC(F)(F)Sc1ccc(NCc2nnc(C3CC3)o2)cc1` to `Cc1ccc(CN(c2cc(C)nc3nc(C(F)(F)F)nn23)C2CC2)cc1`, the “Percent Effect” value rises from 4.65% to 24.27%.

Compared with `CC(C)Cc1ncc2c(n1)CN(c1nccc(N(C)C)n1)C2`, `CCC(C)Oc1cc(C(=O)Nc2nc(C)ns2)ccn1` (stereo not drawn) is lower in “Percent Effect” value: -11.83% for the first, -22% for the second.

First: Cc1nc(C(C)(C)NCc2nnc(C(C)C)o2)sc1C
Second: CCn1nc(C)c(CNC(=O)NCC(C)(O)c2ccsc2)c1C (stereo not drawn)
The “Percent Effect” value of the first is higher: -6.227% for the first, -9.413% for the second.

First: O=C(NCCc1cccnc1)NC1CCOC2(CCCCC2)C1 (stereo not drawn)
Second: CC(C(=O)NCCc1cccs1)N1CCC(n2ccnc2)CC1 (stereo not drawn)
The “Percent Effect” value of the first is lower: -5.946% for the first, 14.05% for the second.

Going from `CC(O)(CNC(=O)c1cccnc1-n1cccn1)c1ccsc1` (stereo not drawn) to `CC(O)(CNC(=O)c1cccnc1-n1cccn1)c1cccs1` (stereo not drawn), the “Percent Effect” value falls from 107.4% to 100.2%.

First: O=C(CCC(=O)N1CCOCC1)NCc1cccnc1-n1cccn1
Second: CC(O)(CNC(=O)c1cccnc1-n1cccn1)c1ccco1 (stereo not drawn)
The “Percent Effect” value of the first is lower: 4.294% for the first, 109% for the second.

Going from `CNC(=O)c1cccnc1NCc1ccc(-n2cccn2)cc1` to `Cc1ccc(Cl)c(NC(=O)c2cccc(CN3CC[C@H](O)C3)c2)c1`, the “Percent Effect” value rises from -16.78% to 25.72%.

Compared with `CC(C)N1C[C@H](O)C[C@H]1c1nc(-c2ccc(OC(F)(F)F)cc2)no1`, `Cc1cc(N(Cc2ccccc2F)C2CC2)n2nc(C(F)(F)F)nc2n1` is higher in “Percent Effect” value: -2.832% for the first, 37.88% for the second.

Going from `c1c(-c2nc(CN3CCOCC3)no2)nnn1CC1CCCCC1` to `CCOCCC(=O)N1CCCN(Cc2csc(CC)n2)CC1`, the “Percent Effect” value rises from -29.06% to -3.622%.

Compared with `CSCCc1c(-c2ccccc2)ncn1CC(C)(C)N1CCCC1`, `COc1cccc(CN2CCC3(CCN(c4ncc(C)cn4)CC3)C2)c1.O=C(O)C(F)(F)F` is higher in “Percent Effect” value: -6.465% for the first, 4.048% for the second.

Going from `Cc1ccc(C(=O)N2CCC3(CCC(=O)N(CC(N)=O)C3)CC2)c(O)c1` to `COc1cccc(CN2CCC3(CC2)CCN(c2ncc(C)cn2)C3)c1.O=C(O)C(F)(F)F`, the “Percent Effect” value falls from -8.417% to -9.924%.

First: COc1cccc(CN2CCC3(CC2)CCN(c2ncccn2)C3)c1.O=C(O)C(F)(F)F.O=C(O)C(F)(F)F
Second: COc1cccc(CN2CCCC3(CCN(C(=O)N4CCCC4)C3)C2)c1.O=C(O)C(F)(F)F (stereo not drawn)
The “Percent Effect” value of the first is lower: 13.94% for the first, 81.34% for the second.

Going from `O=C(O)[C@@H]1CN(Cc2ccc3nsnc3c2)C[C@H]1c1ccncc1` to `O=C(NC1CC1)c1cc2c(nc1O)CC(c1cccs1)CC2=O` (stereo not drawn), the “Percent Effect” value falls from 20.11% to 2.644%.

`CC(C(=O)NCC1(c2cccc(Br)c2)CCC1)S(C)(=O)=O` (stereo not drawn) was tested, and the “Percent Effect” value was -10.98%.
